# Nrf2 ARE act: qHTS of Nrf2 Activators. 410,000 tested, 0.31% active. AREc32 ARE-luciferase reporter (MCF7-derived line), luminescence, 24 h. Potency, µM (series often up to 46.1 µM), for inactives: top-dose activation, most hits filed as activators; further: potency means the concentration at half of the fitted maximal effect; % of control where 0% means no effect; nearly all actives have a fitted effect of over 65% in size
#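 Quantitative high-throughput format: AREc32 reporter cells, 1000 per well, received compound by pin transfer and were incubated 24 hr at 37 deg C, 5% CO2, before Steady-Glo luminescence detection.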
# Nrf2 block: Nrf2 qHTS screen for inhibitors. A549 ARE-Fluc reporter, luciferase luminescence, 18-24 h. Potency, µM (series often up to 46 µM), for inactives: at the highest dose activity change, negative = inhibition, usual class: inhibitors. 360,000 tested, 2.1% active. AID 504444, 2011; further: potency means the concentration at half of the fitted maximal effect; on the % scale 0 is the no-effect control and ±100 the full control effect; nearly all actives have a fitted effect of over 60% in size
#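 Two sequential reads on A549 ARE_Fluc cells exposed to compound for 18-24 h: a CellTiter-Fluor fluorescence read for viability, then a luciferase luminescence read for Nrf2/ARE activity.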
# Mito fusion yeast: qHTS Assay for Small Molecule Inhibitors of Mitochondrial Division or Activators of Mitochondrial Fusion | S. cerevisiae fusion-defective mutant growth rescue, CellTiterGlo 48 h | 320,000 tested, 0.23% active | Potency, µM (series often up to 46.1 µM), inactives show at the top dose growth rescue (activation), hits mostly activators; further: potency means the concentration at half of the fitted maximal effect; % of control where 0% means no effect; nearly all actives have a fitted effect of over 45% in size
#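 Yeast fusion mutant, YPEG (non-fermentable carbon), compound, 48 h at 37C non-permissive; CellTiterGlo added, 10 min RT, luminescence read. Rescued growth = division inhibition.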
# A549 viability: Nrf2 qHTS screen for inhibitors: counterscreen for cytotoxicity | 390,000 tested, 0.16% active | Potency, µM (highest dose often 46 µM), for inactives: at the highest dose activity change, negative = cytotoxicity, actives largely listed as inhibitors | A549 ARE-Fluc cells, CellTiter-Fluor viability, 18-24 h; further: potency means the concentration at half of the fitted maximal effect; on the % scale 0 is the no-effect control and ±100 the full control effect
#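 A549 ARE-Fluc cells in 5% FBS OPTI-MEM, 5000 cells/well, rested 2 h then exposed to compounds in concentration-response for 18-24 h at 37 °C. Viability by CellTiter-Fluor fluorescence (Ex 405/Em 525) after 30 min; luciferase luminescence (BugLite, 15 min, RT) read afterwards.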
# miR-21 reporter: qHTS Assay for Modulators of miRNAs and/orActivators of miR-21; HeLa miR-21 FLuc reporter, luciferase, 48 h; Potency, µM (titrated, usually from 38.3 µM), without a hit: top-dose activity change, positive = activation, usual class: activators; 340,000 tested, under 10 active;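 further: % of control where 0% means no effect; miR-21 action dims this reporter so a rising signal means less miR-21 action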
#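 HeLa cells endogenously expressing miR-21, stably carrying CMV-driven firefly luciferase with a downstream miR-21 binding site, 2000 cells/well. Titrations up to approximately 40 uM, 48 hours; luciferase luminescence read.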
# GRP78 ERSR act: qHTS for Inducers of the Endoplasmic Reticulum Stress Response (ERSR) in Human Glioma: qHTS; Potency, µM, without a hit: at the top dose activation, usual class: activators; AID 602332, 2012; U87-MG GRP78 promoter luciferase reporter, 16 h; 420,000 tested, 0.02% active; further: potency means the concentration at half of the fitted maximal effect; series mostly up to about 76 µM; % of control where 0% means no effect; nearly all actives have a fitted effect of over 35% in size
#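 Stably transfected U87-MG human glioma cells carrying a GRP78-based luminescent sensor were seeded at 1000 cells/well, pin-dosed with compounds and incubated 16 h. Luciferase reagent was then added, and end-point luminescence was read after 10 min at room temperature.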
# Active calls of the source: *; ? = inconclusive; . = no result given; ! = not confirmed by another sample; [ ] = dose if it differs, or a comment. Only some compounds are listed: those with a hit (about 2.3% of all), similar ones and a draw of the others. The call rests on the fitted dose curve; in most records, active means well fitted curve in the direction sought with a large enough effect; inconclusive means small, poorly fitted or top-dose-only effect, or another doubt; inactive means no such curve, though single readings can be large; an effect the other way counts as inactive or inconclusive.
SMILES,Nrf2 ARE act,Nrf2 block,Mito fusion yeast,A549 viability,miR-21 reporter,GRP78 ERSR act
CCOCCCNC(=S)N1CCN(c2nc(-c3ccc(F)cc3)cs2)CC1,3%,16µM*,-2%,-17%,21%,1%
COc1nc(-c2ccccc2)nnc1-c1ccccc1,28%,?,2%,9%,-62%,2%
COc1cc(NC(=O)CSc2cc(=O)n(C)c3ccccc23)cc(OC)c1OC,-1%,21µM*,.,-11%,0%,-4%
COc1ccc(NC(=O)COc2ccc(-c3nn(C)c(=O)c4ccccc34)cc2)cc1,0%,-22%,-2%,0%,-12%,0%
O=C(Oc1ccc(-c2cnc3ccccc3n2)cc1)c1ccco1,2%,?,5%,-8%,-33%,0%
CN1/C(=C\C(=O)c2cccs2)Sc2ccccc21,4µM*,.,-2%,-28%,-15%,-9%
C=CCn1c(SCC(=O)N2CCN(c3ccc(F)cc3)CC2)nnc1-c1ccco1,0%,18µM*,-2%,-14%,11%,0%
CCOC(=O)CCC(=O)Nc1ncnc2c1C(c1ccccc1)c1c(ccc3ccccc13)O2 (configuration not stated),0%,6.5µM*!,.,?,.,-6%
Cc1ccc(NC(=O)Cn2c(=O)cnc3ccccc32)cc1S(=O)(=O)N1CCCCC1,0%,13µM*,7%,-18%,.,-4%
Cc1cc(C)c2c(c1)/C(=C/C(=O)c1ccc(Br)s1)C(=O)N2,0%,9.2µM*,0%,?,3%,0%
CCC(C)N(CC(=O)Nc1cccc(C)c1C)C(=O)CCl (configuration not stated),7.9µM*,?,-32%,3%,?,-7%
COc1cc(C(=O)NC2CCN(C)CC2)ccc1Nc1ncc2c(n1)N(C1CCCCC1)CCC(=O)N2C,5%,?,.,?,.,3%
Cc1cc(C)cc(NS(=O)(=O)c2ccc3[nH]cc(C(=O)N(C)Cc4ccccc4)c(=O)c3c2)c1,0%,9%,.,9%,?,-5%
Cc1ccc(NC(=O)CSc2ncnc3ccccc23)cc1S(=O)(=O)N1CCOCC1,15%,23µM*,-9%,-8%,8%,-3%
COc1ccccc1C(C(=O)NC1CCCC1)N(C(=O)c1csnn1)C1CC1 (configuration not stated),0%,-4%,3.2µM*,-22%,0%,0%
CCn1c2ccccc2c2cc(Nc3cc(C)nc4ncnn34)ccc21,0%,?,16µM*,-21%,17%,-7%
CCOC(=O)C1CCCN(C(=O)Cn2ncc3c4ccccc4n(Cc4ccccc4)c3c2=O)C1 (configuration not stated),2%,14%,.,2%,?,14%
Cc1ccc(NC(=O)c2ccccc2NS(=O)(=O)c2ccc(F)cc2)cc1S(=O)(=O)N1CCCCC1,2%,23µM*,-13%,?,?,-5%
CCCCn1nc(NS(=O)(=O)c2cccc3nonc23)c2cc3cccc(C)c3nc21,0%,-29%,11µM*,?,-21%,-3%
C[N+]1(CCC(=O)c2ccccc2)CCCCC1,3%,11%,5%,-6%,-2%,-6%
Cc1ccccc1-c1n[nH]c(=S)n1/N=C/C=C/c1ccco1,13µM*,?,0%,-4%,0%,-4%
COc1ccc2cc3cc(C(=O)NCCN4CCN(c5ccccc5F)CC4)oc3nc2c1,0%,18µM*,3%,?,-8%,1%
O=C(/C=C/c1ccc(Br)o1)Nc1nccs1,6.3µM*,?,-4%,1%,-34%,3%
CCn1c(COc2cc(C)cc(C)c2)nnc1SCC(=O)N1CCN(c2ccccc2)CC1,0%,?,-2%,-10%,-10%,-1%
Cc1nc(NC(=O)/C=C/c2ccccc2)sc1C(=O)Nc1ccccc1,3%,-24%,2%,-11%,-6%,-3%
SMILES,Nrf2 ARE act,Nrf2 block,Mito fusion yeast,A549 viability,miR-21 reporter,GRP78 ERSR act
COc1ccc(-c2noc(CCC(=O)Nc3cccnc3)n2)cc1,-1%,5%,6%,-2%,-3%,-4%
O=C(c1ccccc1NS(=O)(=O)c1ccc(Br)cc1)N1CCOCC1,-2%,10%,3%,5%,0%,-5%
COc1cc(/C=N/NC(=O)C(=O)/C=C2\NC3(CCCC3)Cc3ccccc32)ccc1O,2%,-19%,-26%,-10%,1%,-3%
COc1ccc(CC2(CO)CCN(CC3=Cc4cc(Cl)ccc4OC3)CC2)cc1,2%,13µM*,14%,-23%,-10%,-3%
CCN(C(=O)COC(=O)/C=C/c1ccc(Cl)c(Cl)c1)c1c(N)n(Cc2ccccc2)c(=O)[nH]c1=O,0%,15µM*,.,-14%,.,-3%
O=C(Cc1ccc(Cl)cc1Cl)Nc1ccncc1,0%,16µM*,-10%,3%,23%,-4%
Cc1cc2nc(SCCOC(=O)Nc3ccccc3)nc(C)c2cc1C,0%,21µM*,-9%,-11%,-5%,1%
CCN1C(=O)CSC1=NC1C2CC3CC(C2)CC1C3 (configuration not stated),0%,.,-12%,-1%,-5%,-3%
Cc1ccc(NC(=O)Cc2c[nH]c3ccccc23)cc1S(=O)(=O)N1CCCCCC1,0%,2%,5%,-1%,-1%,-3%
CCOc1ccc(NC(=O)c2ccc(F)c(S(=O)(=O)N3CCN(c4ccccn4)CC3)c2)cc1,1%,?,-1%,-14%,23%,0%
CCc1ccc(NCc2ccc(OC)c(Cn3ccnc3)c2)cc1,0%,-15%,-4%,-1%,0%,5%
CN(C)c1ccc(C=Nc2cnn(C)c2C(N)=O)cc1,3%,.,-1%,7%,-25%,6%
O=C(COc1ncnc2ccccc12)Nc1ccc(Cl)c(S(=O)(=O)N2CCOCC2)c1,0%,-4%,5%,2%,-2%,1%
Cn1c(=O)c2cc(S(=O)(=O)N3CCN(c4cccc(C(F)(F)F)c4)CC3)ccc2n(C)c1=O,0%,0%,-5%,-13%,3%,-4%
COc1ccccc1C(C(=O)NCc1ccccc1)N(C(=O)c1csnn1)C1CC1 (configuration not stated),0%,14%,5%,-3%,-2%,-6%

# Source: PubChem (National Center for Advancing Translational Sciences (NCATS))
